# Measurements as given in PubChem BioAssay.
# Tested on: Noggin (protein binding on small-molecule microarray)
# Experiment: Noggin binders on small-molecule microarray, primary screen, biochemical, 635/667 nm fluorescence (AID 1095);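 note: score merges 667 nm feature fluorescence with signal to noise over triplicate slides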
# Settings: 635 nm fluorescence, higher = more signal
row,SMILES,composite z-score
1,COC(=O)c1ccc(OC)c(/C=C\CC(CCc2ccccc2)OC(C)=O)c1 (stereo not given),-0.358
2,C[N+](C)(C)CCCC[C@@H]1NC(=O)[C@H]2C[C@@H](C(=O)NCCCCCCN)[C@@H](c3cccc(OCCO)c3)N2C1=O,1.15
3,C/C=C/[C@@H](CCn1cc([C@H](O)c2ccccc2)nn1)[Si](C)(C)c1ccc(OC)cc1,-0.385
4,CCCCCCCCCCC(O)C1C=CC2C(=O)NC(=O)C2N1Nc1ccccn1 (stereo not given),-0.894
5,COC(=O)[C@@]1(Cc2ccc(F)cc2)[C@H]2c3cc(C(=O)N(C)C)n(CCSCCO)c3C[C@H]2CN1C(=O)c1ccccc1,-0.443
6,CC1CC/C=C\[C@H]2OC34C=CCN(Cc5ccccc5)C(=O)[C@H]3N(CCO)C(=O)[C@@H]4C2C(=O)O1 (stereo not given in full),-0.585
7,C=C(COC)C(=O)CC[C@H](OC(=O)c1ccccc1-c1ccccc1C(=O)O)c1ccc(OCCO)cc1,1.52
8,C=CCC(OC(C)=O)[C@@H]1[C@@H](N(Cc2cc3ccccc3o2)C(=O)Cc2ccc(OC)cc2)c2cc(OCCCO)ccc2N1C(=O)c1ccc(-c2ccccc2)cc1 (stereo not given in full),-0.624
9,CC1CC/C=C\[C@H]2OC34C=CCN(c5ccc(Cl)cc5)C(=O)[C@H]3N(C(CO)C(C)C)C(=O)[C@]4(C)C2C(=O)O1 (stereo not given in full),-0.643
10,O=C1O[C@@H](c2ccccc2)[C@@H](c2ccccc2)N2[C@@H](c3ccc(O)cc3)[C@]3(C(=O)Nc4ccc(C#CC5(O)CCCCCC5)cc43)[C@@H](C(=O)N3CCN(c4ncccn4)CC3)[C@H]12,0.864
11,CC[C@@H]1[C@@H]2C3C(=O)N(CC)C(=O)C3CC(=O)[C@@H]2[C@H](c2ccc(C)cc2)N1S(=O)(=O)c1ccc(C)cc1 (stereo not given in full),0.381
12,COCCOC(=O)N1C(=O)[C@@]2(c3cc(C#CCCO)ccc31)[C@H](C(=O)NC[C@H](O)c1ccccc1)[C@H]1C(=O)O[C@H](c3ccccc3)[C@H](c3ccccc3)N1[C@@H]2c1ccccc1OCCO,1.42
13,C=CCOC(=O)[C@@H]1[C@H]2C(=O)O[C@H](c3ccccc3)[C@H](c3ccccc3)N2[C@H](c2ccc(OCCOC(=O)[C@@H]3C[C@@H]4C(=O)N[C@@H](CCCCNC(C)=O)C(=O)N4[C@@H]3c3ccc(O)cc3)cc2)[C@@]12C(=O)Nc1ccc(I)cc12,1.42
14,CC(C)CCC[C@@H](C)[C@H]1CC[C@@]2(C)C3=C(CC[C@]12C)[C@@]1(C)CC[C@H](OC(=O)c2ccc(N)cc2)C(C)(C)C1CC3 (stereo not given in full),0.434
15,CCCN1C(=O)[C@@H]2Cc3c([nH]c4ccccc34)[C@@H](c3cccc(O)c3)N2C1=O,0.287
16,C=CCN1C(=O)[C@@]2(O[C@@H](CCn3cc([C@H](O)c4ccccc4)nn3)[C@H]([Si](C)(C)c3ccc(OC)cc3)[C@H]2C)c2cc(NC(=O)c3ccc(OC)cc3)ccc21,0.551
17,COc1ccc([Si](C)(C)[C@@H]2[C@@H](CC(=O)N(CCO)Cc3ccccc3)O[C@]3(C(=O)N(Cc4ccc(N5CCOC5=O)cc4)c4ccccc43)[C@H]2C)cc1,0.806
18,COCCOC(=O)N1C(=O)[C@@]2(c3cc(C#Cc4ccc(OC)cc4)ccc31)[C@H](C(=O)N1CCc3cc(OC)c(OC)cc3C1)[C@H]1C(=O)O[C@H](c3ccccc3)[C@H](c3ccccc3)N1[C@@H]2c1ccc(O)cc1,0.614

row,SMILES,composite z-score
1,CC(C)CNC(=O)[C@@]1(C)c2ccccc2C(=O)N(Cc2ccccc2)[C@H]1c1ccc(CO)cc1,-1.79
2,COc1ccccc1CN1C(=O)c2ccccc2[C@](Cc2ccccc2I)(C(=O)NCCN2CCOCC2)[C@@H]1c1ccc(CO)cc1,1.12
3,CCCCCCC#C[Si](O[C@H](c1ccccc1)c1cn(Cc2cccc(Cl)c2)nn1)(C(C)C)C(C)C,0.255
4,COc1ccc([Si](C)(C)[C@@H]2[C@@H](CCO)O[C@]3(C(=O)N(Cc4ccccc4)c4ccc(N5CCCCC5=O)cc43)[C@H]2C)cc1,0.901
5,COC(=O)[C@@]1(Cc2ccc(F)cc2)[C@@H]2[C@@H](CC(=O)[C@H]2CC(=O)C(=O)N2CCCC2)CN1C(=O)c1ccccc1,-0.413
6,COCCOC(=O)N1C(=O)[C@@]2(c3cc(C#CCCO)ccc31)[C@H](c1ccc(OCCO)cc1)N1[C@H](c3ccccc3)[C@H](c3ccccc3)OC(=O)[C@H]1[C@@H]2C(=O)N1CCc2cc(OC)c(OC)cc2C1,1.05
7,C=CC[C@]1(C(=O)NCC(O)CO)N=C(c2ccc(OCCCO)cc2)O[C@H]1c1ccccc1N=[N+]=[N-] (stereo not given in full),-0.0496
8,O=C(O)[C@]1(CCS(=O)(=O)c2ccccc2)N=C(c2ccc(OCCCO)cc2)O[C@@H]1c1ccccc1,-0.116
9,[N-]=[N+]=NCc1ccccc1C[C@]1(C(=O)NCCN2CCOCC2)COC(c2ccc(OCCCO)cc2)=N1,0.516
10,CC(C)C[C@@H]1NC(=O)[C@@H]2C[C@H](C(=O)NCc3ccc(F)cc3)[C@H](c3ccc(O)cc3)N2C1=O,0.479
11,C=CCNC(=O)[C@H]1[C@@H]2C(=O)O[C@@H](c3ccccc3)[C@@H](c3ccccc3)N2[C@@H](c2ccc(O)cc2)[C@]12C(=O)N(C(=O)OCCOC)c1ccc(C#CC3(O)CCCCCC3)cc12,0.147
12,COCCOC(=O)N1C(=O)[C@@]2(c3cc(C#CCC(C(=O)OC)C(=O)OC)ccc31)[C@H](C(=O)N1CCCCCCC1)[C@H]1C(=O)O[C@H](c3ccccc3)[C@H](c3ccccc3)N1[C@@H]2c1ccc(O)cc1,1.37
13,O=[N+]([O-])c1ccc(C[n+]2ccc(-c3ccc(CO)cc3)cc2)o1,0.526
14,CN1C(=O)C2C=CC(C(O)COCc3ccccc3)N(Nc3ccccc3)C2C1=O (stereo not given),0.28
15,COC(=O)[C@@]1(Cc2ccc(OC)cc2)[C@H]2c3cc(C(=O)N4CCCC4)n(CCc4ccc(O)c(OC)c4)c3C[C@H]2CN1C(=O)c1ccccc1,-0.879
16,C=C(CCCC)/C(=C/C[C@H](OC(=O)c1ccncc1)c1ccc(CO)o1)c1cc(C(=O)OC)ccc1OC,1
17,C[C@@H]1ON(c2ccccc2)[C@H](c2ccccc2)[C@H]1C(=O)N1C(=O)OC[C@H]1Cc1ccccc1,0.405
